Assay outcomes from PubChem.
Only a selection was taken, and hits are over-represented in it overall.
IMPase inh = membrane-permeable compound that blocks inositol monophosphatase; P97697; CHO-M1 cells, IP1 accumulation, HTRF TR-FRET ratio; inhibition (IP1 accumulation), % at 46.1 µM; 120,000 tested, under 10 active; AID 901; active means well fitted curve in the direction sought with a large enough effect in the signal ratio, not every such curve was filed as active; inconclusive means small, poorly fitted or top-dose-only effect, or a change in a side signal; inactive means no such curve, though single readings can be large or run the other way; the % refers to the signal ratio;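 further: cells stimulated with carbachol in lithium chloride buffer; higher means more IMPase inhibition seen as more IP1 and lower FRET ratio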
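Seeded CHO-M1 cells were dosed with compound at up to 46 uM, stimulated with carbachol for 30 min, then lysed in IP-One detection reagents. Higher IP1 lowers the TR-FRET signal.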
PNC inhibitor = perinucleolar compartment assembly inhibition | PC3M PTB-GFP, PNC prevalence imaging, 16 h; active compounds read low | activity change (PNC), negative = inhibition, % at 10 µM | 3.1% of 140,000 active;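 active means readout at or below -70, meaning at least 70% loss of cells showing the perinucleolar compartment, a nuclear body marking cancer cells; inconclusive means readout between -30 and a set limit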
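Compounds are pinned in duplicate onto adhered PC3M cells stably expressing GFP-tagged PTB and incubated 16 h at 37 C. Cells are then fixed, nuclei stained with Hoechst, and PNC-positive cells counted.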
ALOX12 inhib = blocks human 12-lipoxygenase activity | purified 12-hLO, xylenol orange hydroperoxide absorbance | 0.12% of 150,000 active | AID 1452 | Potency, µM (doses to about 57.1 µM), actives largely listed as inhibitors; further: nearly all actives have a fitted effect of over 55% in size
Target sequence (P18054 whole entry, looked up): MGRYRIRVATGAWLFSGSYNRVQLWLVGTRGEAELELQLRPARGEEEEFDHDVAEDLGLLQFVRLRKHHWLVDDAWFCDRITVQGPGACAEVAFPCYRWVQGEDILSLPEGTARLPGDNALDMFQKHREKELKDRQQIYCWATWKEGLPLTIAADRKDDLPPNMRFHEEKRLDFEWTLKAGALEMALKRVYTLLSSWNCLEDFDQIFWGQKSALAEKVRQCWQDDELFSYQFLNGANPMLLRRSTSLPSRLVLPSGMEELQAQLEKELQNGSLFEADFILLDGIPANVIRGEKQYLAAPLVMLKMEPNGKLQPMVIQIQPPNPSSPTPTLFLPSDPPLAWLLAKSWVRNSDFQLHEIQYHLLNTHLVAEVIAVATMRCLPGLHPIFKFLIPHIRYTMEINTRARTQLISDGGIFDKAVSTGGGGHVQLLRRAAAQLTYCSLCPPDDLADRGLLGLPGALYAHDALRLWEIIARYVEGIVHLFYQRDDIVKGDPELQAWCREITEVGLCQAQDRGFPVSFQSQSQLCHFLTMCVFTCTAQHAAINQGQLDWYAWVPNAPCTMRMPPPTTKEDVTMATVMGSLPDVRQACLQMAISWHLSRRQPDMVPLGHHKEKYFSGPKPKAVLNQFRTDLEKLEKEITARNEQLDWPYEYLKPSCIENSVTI
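Hydroperoxide formation by human 12-lipoxygenase from 40 uM arachidonic acid was followed colorimetrically via ferric-xylenol orange complex, using the 573/405 nm absorbance ratio. Enzyme concentration was 150 nM, with 30 min reaction at room temperature.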
IMPase Li cell = IMPase inhibition in cells with lithium potentiation | CHO-M1 cells, IP1 TR-FRET (IP-One), carbachol + lithium | Potency, µM (top dose mostly 59.4 µM), actives largely listed as inhibitors | 0.35% of 210,000 active | AID 1457;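 further: IP1 builds up when IMPase is blocked and the TR-FRET signal falls; nearly all actives have a fitted effect of over 50% in size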
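IP1 accumulation measured by competitive TR-FRET in lysed CHO-M1 cells after 30 min compound exposure at 37C, with a small lithium addition to potentiate weak responses. Hill-equation AC50 from ratio and donor-channel data.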
ALOX15B inhib = inhibitors of human 15-lipoxygenase 2 (ALOX15B). O15296. purified 15hLO-2, xylenol orange hydroperoxide absorbance. Potency, µM (series often up to 57.1 µM), actives largely listed as inhibitors. 0.56% of 110,000 active. AID 881; further: nearly all actives have a fitted effect of over 60% in size
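Enzyme 50 nM, AA 45 uM, 25 mM Hepes pH 7.5 + 0.01% Triton X-100; cpd preinc 15 min RT, rxn 90 min RT; stop/detect with 200 uM XO + 300 uM Fe(II) in 50 mM H2SO4, 30 min; A573/A405.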
Large screens that a line does not name were inactive. Unless noted, the call rests on the fitted dose curve; in most records, active means well fitted curve in the direction sought with a large enough effect; inconclusive means small, poorly fitted or top-dose-only effect, or another doubt; inactive means no such curve, though single readings can be large; an effect the other way counts as inactive or inconclusive.

Cc1ccc(OCCn2cc(C#N)c3ccccc32)cc1	PNC inhibitor inconclusive (no result: ALOX15B inhib)
O=C(NCCCn1ccnc1)Nc1cccc2ccccc12	PNC inhibitor -100 (no result: ALOX15B inhib)
Cc1ccc(C(=O)CSc2nc(-c3ccccc3)nc3c2CCCC3)cc1	none (no result: PNC inhibitor, ALOX12 inhib, IMPase Li cell, ALOX15B inhib)
COc1cc(NS(=O)(=O)c2ccc(C)cc2)c2ncccc2c1	PNC inhibitor -100.0 (no result: ALOX15B inhib)
O=c1[nH]ncc2c3ccccc3n(Cc3ccccc3F)c12	IMPase Li cell 10µM
Cn1nnc2c(sc3nc(N4CCOCC4)c4c(c32)CCCC4)c1=O	PNC inhibitor inconclusive
Cc1[nH]c2ccccc2c1C(=O)C(=O)N1CC=C(c2ccccc2)CC1	PNC inhibitor inconclusive (no result: ALOX15B inhib)
O=C(NC(=S)NCCc1ccccc1)c1ccccc1	PNC inhibitor inconclusive, ALOX12 inhib 18µM, ALOX15B inhib 13µM
COc1ccccc1NC(=O)CN1C(=O)c2cccc3cccc1c23	none (no result: PNC inhibitor, ALOX12 inhib, IMPase Li cell, ALOX15B inhib)
Cc1c(C(=O)O)oc2ccc(S(=O)(=O)NCc3ccc(F)cc3)cc12	none
CCNC(=S)NNC(=O)c1ccccc1Cl	PNC inhibitor -81 (no result: IMPase inh, ALOX15B inhib)
C/C(=N\NC(=O)c1ccc(NS(=O)(=O)c2cccs2)cc1)c1cccs1	none (no result: IMPase inh, PNC inhibitor, ALOX12 inhib, ALOX15B inhib)
O=S(=O)(c1ccccc1)N1CCC2(CCN(c3ccncc3)CC2)CC1	none (no result: IMPase inh, PNC inhibitor)
CCOC(=O)c1c(NC(=O)c2ccc(N3C(=O)[C@@H]4[C@H](C3=O)[C@H]3C=C[C@@H]4C3)cc2)sc2c1CC(C)CC2 (stereo not given in full)	PNC inhibitor -125 (no result: IMPase inh, ALOX15B inhib)
COc1ccc2c(c1)N(C)/C(=C1/SC(=NCc3ccccc3)N(c3ccccc3)C1=O)S2	PNC inhibitor inconclusive
O=C(O/N=C(\c1ccccc1)c1ccccn1)c1ccc(Cl)c(Cl)c1	PNC inhibitor -107
Cc1ccc2c(c1)C(c1ccc(F)cc1)N(C(=O)c1cc3ccccc3oc1=O)CC(=O)N2 (stereo not given)	PNC inhibitor -88.9 (no result: IMPase inh, ALOX15B inhib)
COC(=O)c1c(NC(=O)c2ccc(N(C)S(=O)(=O)c3ccc(C)cc3)cc2)sc2c1CCCC2	none (no result: IMPase inh, ALOX15B inhib)
CC1=C(C(=O)OC(C)C)C(c2coc3ccccc3c2=O)C2=C(CCCC2=O)N1 (stereo not given)	PNC inhibitor -81
CCn1c(O)c(C=Nc2ccccc2)oc1=S	PNC inhibitor -94
O=C(OCn1ncc(Br)c(Br)c1=O)c1ccccc1Cl	IMPase inh inconclusive, IMPase Li cell inconclusive
O=S(=O)(c1ccc2c(c1)OCCO2)N1CCC(O)(c2ccc(Cl)cc2)CC1	PNC inhibitor -125
O=C(Nc1cccc(F)c1)N1CC2(CCN(C(=O)c3ccco3)CC2)C1	none (no result: IMPase inh, PNC inhibitor)
Cc1ccc(-c2nnc(SCC#N)n2N)cc1	PNC inhibitor -82.7
COc1ccc(C2(N3CCN(c4cccc(C)c4C)CC3)C(=O)c3ccccc3C2=O)cc1	none (no result: PNC inhibitor, ALOX12 inhib, IMPase Li cell, ALOX15B inhib)
N#Cc1c(C(F)(F)F)cc(-c2cccs2)nc1SCc1ccccc1F	none (no result: PNC inhibitor, ALOX12 inhib, IMPase Li cell, ALOX15B inhib)
COc1cc(C)nc(N2CCCC(C(=O)Nc3ccccc3Br)C2)n1 (stereo not given)	none (no result: IMPase inh, PNC inhibitor, ALOX12 inhib, ALOX15B inhib)
C[C@@](N)(Cc1ccc(O)c(O)c1)C(=O)O	ALOX15B inhib inconclusive (no result: PNC inhibitor)
S=C(S)NCCCn1ccnc1	none (no result: IMPase inh, PNC inhibitor)
Cc1ccc(NC(=O)Cn2cnc3c(oc4nc5c(cc43)COC(C)(C)C5)c2=O)cc1	PNC inhibitor -84.2 (no result: IMPase inh, ALOX15B inhib)
Oc1cc(O)cc(/C=C\c2ccc(O)c(O)c2)c1	ALOX12 inhib inconclusive, ALOX15B inhib 3.2µM (no result: PNC inhibitor, IMPase Li cell)
Clc1ccc(/C=N/Nc2nn[nH]n2)cc1	PNC inhibitor -100 (no result: ALOX15B inhib)
CC1(C)CC(=S)Nc2ccccc2S1	PNC inhibitor -100, ALOX12 inhib inconclusive (no result: ALOX15B inhib)
O=C(CNC(=S)NC(=O)c1ccc(Cl)cc1)c1ccccc1	IMPase Li cell 10µM (no result: IMPase inh, ALOX15B inhib)
CC(C)c1ccccc1NC(=S)NCCCn1ccnc1	none (no result: IMPase inh, PNC inhibitor, ALOX12 inhib, ALOX15B inhib)
CC(=O)Nc1ccc(NC(=O)CN2CCN(c3cccc(C(F)(F)F)c3)CC2)cc1	PNC inhibitor inconclusive
CCCCOc1ccc(-c2nnn(CC(=O)NCc3ccco3)n2)cc1	none
COc1nc(Oc2ccc(=O)n(-c3ccccc3)n2)nc(N(C)C)n1	none (no result: PNC inhibitor, ALOX12 inhib, IMPase Li cell, ALOX15B inhib)
O=C(O)CSc1nnc(-c2ccccc2)o1	none
Cn1c(SCC(=O)NCc2ccco2)nnc1-c1ccc(S(=O)(=O)N2CCOCC2)cc1	PNC inhibitor -100.0
